Inconclusive results are not listed. The source made the active and inactive calls. Unless noted, calls follow the shape of the dose curve; as a rule, active = well fitted cell-killing curve with a large enough effect; inconclusive = small, poorly fitted or top-dose-only effect; inactive = flat fitted curve, though single readings scatter.
Assays:
[1] = Cell Viability - LYMP2-017 (AID 972); also: series mostly up to about 92 µM; nearly all actives have a fitted effect of over 55% in size
In short: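 CellTiter-Glo luminescence (cellular ATP, 30 min RT) measured cytotoxicity after 24 hr compound treatment at 37 C. Cells were a human lymphoblastoid line, LYMP2-017, plated at 2500/well and incubated 5 hr first; concentration-response fitted with Hill equation for AC50.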

[2] = Cell Viability - LYMP2-019 (AID 973); also: nearly all actives have a fitted effect of over 55% in size
In short: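 AC50 values come from Hill-equation fits of luminescent intracellular ATP (CellTiter-Glo, 30 min, room temperature) following 24 h compound exposure at 37 C. Cells: LYMP2-019 lymphoblastoid line, 2500 per well, in complete culture medium.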

[3] = Cell Viability - LYMP2-021 (AID 974); also: nearly all actives have a fitted effect of over 55% in size
In short: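 AC50 values come from Hill-equation fits to CellTiter-Glo luminescence (ATP content), read after 24 hour compound exposure at 37 C of 2500 LYMP2-021 lymphoblastoid cells/well; tetraoctylammonium bromide as positive control.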

[4] = Cell Viability - LYMP2-023 (AID 975);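 also: cellular ATP measured by luciferase luminescence as viability proxy; series mostly up to about 92 µM; nearly all actives have a fitted effect of over 55% in size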
In short: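 Intracellular ATP, read by CellTiter-Glo luminescence, reports viability after 24 hr compound exposure at 37 C. 2500 lymphoblastoid cells/well (LYMP2-023) seeded 5 hr beforehand; Hill fits give AC50; positive control tetraoctylammonium bromide.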

[5] = Cell Viability - LYMP2-025 (AID 976); also: series mostly up to about 92 µM
In short: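 Cytotoxicity read as loss of intracellular ATP (luciferase luminescence) after 24 h compound treatment at 37 C. Uses LYMP2-025 lymphoblastoid cells in 1536-well format; Hill-equation modelling gives AC50; tetraoctylammonium bromide as positive control.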

[6] = Cell Viability - LYMP2-002 (AID 977); also: series mostly up to about 92 µM
In short: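 Human lymphoblastoid cells, 2500/well, complete medium; 5 h 37 C settle; compound 24 h 37 C; CellTiter-Glo, 30 min RT; luminescence. Decrease in ATP = cytotoxicity; AC50 via Hill equation.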

[7] = Cell Viability - LYMP2-006 (AID 978); also: series mostly up to about 92 µM; nearly all actives have a fitted effect of over 60% in size
In short: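 Potency values are Hill-fit AC50s for decreases in intracellular ATP (CellTiter-Glo luminescence). LYMP2-006 lymphoblastoid cells, 2500 per well, were exposed to compound in complete culture medium for 24 hr at 37 C.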

[8] = Cell Viability - LYMP2-007 (AID 979);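 also: cells exposed to compound for 24 h before reading; nearly all actives have a fitted effect of over 60% in size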
In short: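 AC50 values come from Hill-equation fits of luminescent intracellular ATP (CellTiter-Glo, 30 min, room temperature) following 24 h compound exposure at 37 C. Cells: LYMP2-007 lymphoblastoid line, 2500 per well, in complete culture medium.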

[9] = Cell Viability - LYMP2-010 (AID 981); also: nearly all actives have a fitted effect of over 55% in size
In short: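 CellTiter-Glo ATP luminescence measured cytotoxicity after 24 h compound exposure at 37 C. LYMP2-010 cells were seeded at 2500/well, with tetraoctylammonium bromide as control; concentration-response curves gave AC50 values by the Hill equation.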

[10] = Cell Viability - LYMP2-012 (AID 982)
[11] = Cell Viability - LYMP2-014 (AID 983); also: series mostly up to about 92 µM; nearly all actives have a fitted effect of over 50% in size
In short: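 Intracellular ATP loss, read by luciferase luminescence, measures acute cytotoxicity after 24 h compound exposure of lymphoblastoid LYMP2-014 cells (2500/well, 37 C). Concentration-response data fitted to the Hill equation for AC50.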

[12] = Cell Viability - LYMP2-016 (AID 984); also: nearly all actives have a fitted effect of over 55% in size
In short: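 Cytotoxicity was scored by luminescent ATP content (CellTiter-Glo) after 24 h compound exposure at 37 C of a human lymphoblastoid line at 2500 cells/well. Concentration-response data were fitted to the Hill equation for AC50.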

[13] = Cell Viability - LYMP2-018 (AID 985); also: nearly all actives have a fitted effect of over 50% in size
In short: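 Viability read as CellTiter-Glo luminescence (cellular ATP) after 24 hr compound exposure at 37 C of 2500 LYMP2-018 lymphoblastoid cells/well, pre-plated 5 hr. Hill-equation modelling gave AC50.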

[14] = Cell Viability - LYMP2-020 (AID 986)
In short: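 Cytotoxicity in qHTS format: luminescent ATP readout from CellTiter-Glo after 24 h compound exposure at 37 C in complete medium. LYMP2-020 lymphoblastoid cells were seeded at 2500/well; concentration-response data fitted to the Hill equation for AC50.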

[15] = Cell Viability - LYMP2-022 (AID 987); also: nearly all actives have a fitted effect of over 55% in size
In short: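 Cytotoxicity read as decreased cellular ATP (CellTiter-Glo luminescence, 30 min room temperature) after 24 hours compound exposure of 2500 lymphoblastoid LYMP2-022 cells/well at 37 C. Concentration-response data fitted with standard Hill equation for AC50.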

[16] = Cell Viability - LYMP2-024 (AID 988); also: nearly all actives have a fitted effect of over 60% in size
In short: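 Cytotoxicity was taken as a decrease in ATP (CellTiter-Glo luminescence) after 24 hr compound exposure at 37 C of LYMP2-024 lymphoblastoid cells, 2500 cells/well. Concentration-response data were fitted to the Hill equation to give AC50.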

[17] = Cell Viability - LYMP2-026 (AID 989); also: nearly all actives have a fitted effect of over 50% in size
In short: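 Cytotoxicity read as ATP-dependent luminescence (CellTiter-Glo, 30 min room temperature) after 24 h compound treatment at 37 C. LYMP2-026 lymphoblastoid line seeded at 2500 cells/well; AC50 derived by standard Hill equation.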

[18] = Cell Viability - LYMP1-002 - Assay at 24 hr (AID 993)
In short: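 qHTS cytotoxicity at 24 h: CellTiter-Glo ATP luminescence in lymphoblastoid line LYMP1-002 incubated with compound at 37 °C. Concentration-response modeled with the Hill equation for AC50; tetraoctylammonium bromide served as positive control.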

[19] = qHTS Assay for Identification of Small Molecule Inducers of Hypoxia Response (AID 2120; active = well fitted curve in the direction sought with a large enough effect in the signal ratio, with a control signal flat, not every such curve was filed as active; the % refers to the signal ratio)
In short: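 Reporter induction read as the CCF4 blue/green (460nm/530nm) emission ratio after 2.5 h dye loading at room temperature. ME-180 HRE-beta-lactamase cells received titrated compounds for 17 h at 37 degrees Celsius; AC50 values derived.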

[20] = qHTS assay for small molecule antagonists of peroxisome proliferator-activated receptor delta signaling (AID 588535; active = well fitted inhibition curve with a large enough effect in the signal ratio, with a control signal flat, not every such curve was filed as active; the % refers to the signal ratio;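 as to max response: cells co-treated with a PPAR-delta agonist as stimulator during compound exposure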); settings: HEK293T PPARd-UAS-bla, beta-lactamase FRET ratio, 18 h; 460 nm channel
In short: (§1)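 Fluorescence from CCF4-loaded GeneBLAzer PPAR-delta-UAS-bla HEK293T cells (2 hrs RT loading) quantified reporter inhibition after an 18 hr, 37 C compound exposure across a titration.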

[21] = target: Peroxisome proliferator-activated receptor delta (Homo sapiens) (UniProt Q03181); assay: as above
In short: as §1

[22] = target: Thyroid hormone receptor beta (Homo sapiens) (UniProt P10828); assay: qHTS assay for small molecule agonists of thyroid hormone receptor beta signaling (AID 588545; calls by dose curve)
In short: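 In this cell-based screen, titrated compounds act on HEK 293 cells held in medium with 2% charcoal/dextran FBS, NEAA and pyruvate for 18 hrs at 37 C. Responses are expressed relative to T3 (10 nM) as 100% and basal DMSO as 0%.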

Sequence of Peroxisome proliferator-activated receptor delta (Homo sapiens) (Q03181 whole entry, looked up): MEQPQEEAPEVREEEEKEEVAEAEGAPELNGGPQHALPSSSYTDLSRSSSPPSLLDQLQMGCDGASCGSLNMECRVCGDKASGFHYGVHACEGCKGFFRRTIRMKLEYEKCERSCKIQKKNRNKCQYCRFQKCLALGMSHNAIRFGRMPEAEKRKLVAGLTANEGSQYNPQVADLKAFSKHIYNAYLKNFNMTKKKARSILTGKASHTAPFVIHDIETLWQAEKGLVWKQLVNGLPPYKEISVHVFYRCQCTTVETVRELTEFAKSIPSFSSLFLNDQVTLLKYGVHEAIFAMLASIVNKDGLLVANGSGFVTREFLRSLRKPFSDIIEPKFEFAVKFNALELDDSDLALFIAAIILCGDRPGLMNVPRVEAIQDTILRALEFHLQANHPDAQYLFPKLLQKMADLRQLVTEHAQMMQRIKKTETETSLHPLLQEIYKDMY
Sequence of Thyroid hormone receptor beta (Homo sapiens) (P10828 whole entry, looked up): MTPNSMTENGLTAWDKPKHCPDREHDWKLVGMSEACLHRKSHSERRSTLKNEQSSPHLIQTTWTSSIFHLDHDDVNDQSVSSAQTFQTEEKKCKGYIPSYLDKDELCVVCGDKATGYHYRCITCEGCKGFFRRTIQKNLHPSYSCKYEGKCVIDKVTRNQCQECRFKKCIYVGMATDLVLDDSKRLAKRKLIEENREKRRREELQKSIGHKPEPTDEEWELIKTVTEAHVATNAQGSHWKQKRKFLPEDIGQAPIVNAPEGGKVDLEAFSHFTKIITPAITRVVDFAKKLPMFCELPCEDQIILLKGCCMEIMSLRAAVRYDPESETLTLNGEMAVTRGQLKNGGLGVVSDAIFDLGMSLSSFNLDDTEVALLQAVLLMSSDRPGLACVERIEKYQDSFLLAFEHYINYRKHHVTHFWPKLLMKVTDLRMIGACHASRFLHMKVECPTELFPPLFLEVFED

CCCCCCCCCCCC(=O)O
12.5%: max response [20]
inactive: Potency [1] | Potency [2] | Potency [3] | Potency [4] | Potency [5] | Potency [6] | Potency [7] | Potency [8] | Potency [9] | Potency [10] | Potency [11] | Potency [12] | Potency [13] | Potency [14] | Potency [15] | Potency [16] | Potency [17] | Potency [18] | outcome [19] | Potency [21] | outcome [22]

— PubChem BioAssay (NCATS)
